Bioassay records as filed in PubChem.
Dicer processing: inhibitors of human Dicer processing of pre-microRNA; cat-ELCCA pre-miR-21 Dicer processing, chemiluminescence; stronger effect = higher value; z-score at 25 µM; hit rate 6% among 47,000; AID 1347074; in the data active = z-score above about 3, passing the limit was not always enough;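 also: plate controls were vehicle for no effect and no enzyme for full effect; higher signal means more uncleaved substrate so more Dicer inhibition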
An asterisk follows results filed as active. The full list was thinned out, with hits kept by preference.

SMILES	Dicer processing
CCOC(=O)c1oc2ccccc2c1CO	-0.55
CCCCc1c(O)nc(SCCN(CC)CC)n(-c2ccccc2)c1=O	3.32*
COc1ccc2c(c1)CCC(/C=N/O)=C2Cl	-0.03
COc1ccc(O)c(C2=NN3C(C2)c2cccc(OC)c2OC3c2ccc(O)c(OC)c2)c1 (configuration not stated)	0.94
COc1ccc(/C=C2\COc3ccc(C)cc3C2=O)cc1O	0.05
Cc1ccc(-c2n[nH]c(=S)c3ccccc23)cc1S(=O)(=O)N1CCN(C)CC1	0.77
COc1ccc(OC)c(C2Nc3ccc(C)cc3-c3cc(C)nn32)c1 (configuration not stated)	-0.07
CC(C)N(C(=O)CN(C#N)c1nc(N(C)C)nc(N(C)C)n1)c1ccccc1	5.21*
Cc1ccc(N2C(=O)C3C(c4cccc(Cl)c4)OC4(C(=O)c5ccccc5C4=O)C3C2=O)cc1 (configuration not stated)	-0.61
CC1=CC(C)C2COC(c3ccc4c(c3)OCO4)C1C2C (configuration not stated)	3.99*
CNNC(=S)Nc1cccc(Cl)c1C	2.78
c1csc(CNc2nc3ccccc3n2CCN2CCOCC2)c1	2.23
Cn1cc(/C(N)=N/O)c(=O)n(Cc2ccccc2)c1=O	7.02*
CCOC(=O)NC(=S)N1CCSCC1	-0.39
Cc1ccccc1C1CC(=O)NC(SCC(=O)OCc2ccccc2)=C1C#N (configuration not stated)	-2.13
CCCNS(=O)(=O)c1ccc(OC)c(-c2nnc3c4ccccc4c(C)nn23)c1	0.63
FC(F)(F)c1[nH]ncc1-c1nnnn1-c1ccc(Cl)cc1	4.75*
COC(=O)C1=NN(c2ccc(OC)cc2)C2C(=O)N(c3ccc(Br)cc3)C(=O)C12 (configuration not stated)	0.67
CC(C)n1cc(C(N)=S)c(=O)n(Cc2ccccc2)c1=O	-0.58
COc1ccc(Nc2c3c4c(c(Br)ccc4n(C)c2=O)C(=O)c2ccccc2-3)cc1	0.38
Cc1ccsc1CNCCNC(=O)c1nonc1N	1.04
c1cnc(N2CCN(Cc3ccc4c(c3)OCO4)CC2)nc1	0.47
COc1ccccc1-c1coc2cc(OC(=O)c3cccs3)ccc2c1=O	12.4
CCOc1ccc(C2C3=C(CC(C)(C)CC3=O)Nc3cc4c(cc32)OCO4)cc1 (configuration not stated)	2.86
Cc1[nH]c2[nH]n(-c3ccccc3)c(=O)c2c(=O)c1Cc1ccccc1Cl	-3.48
SMILES	Dicer processing
C/C(=N\NS(=O)(=O)c1ccc(C)cc1)c1ccc(OCCOc2ccc([N+](=O)[O-])cc2)cc1	-8.99
CCOCCOC(=O)C(C)Oc1ccc2c(=O)c(Oc3cc(C)cc(C)c3)coc2c1 (configuration not stated)	2.92
NC1=NC(c2ccncc2)n2c(nc3ccccc32)N1 (configuration not stated)	0.89
CC1=N/C(=C\C=C\c2ccccc2)C(=O)O1	-0.41
O=C(O)Cn1c2ccccc2c2nc3ccccc3nc21	-1.6
Cc1ccc2nc(-c3ccc(NC(=O)C(c4ccccc4)C4CCCC4)cc3)sc2c1 (configuration not stated)	-0.15
CCOc1ccc(C2Nc3ccccc3-c3cc(C)nn32)cc1 (configuration not stated)	3.24*
CCN(C(=S)Nc1c(C)cccc1Cl)c1ccccc1	0.1
NC(=S)Nc1ccc(C(F)(F)F)cc1	-0.82
CCOc1nc(-c2ccccc2)ccc1-c1noc(-c2cc(OC)cc(OC)c2)n1	0.55
COCCOC(=O)C1=C(C)NC2=C(C(=O)CC(c3ccccc3)C2)C1c1cc2c(cc1Cl)OCO2 (configuration not stated)	0.37
S=C(N/N=C/c1ccccc1Cl)NC1CC2C=CC1C2 (configuration not stated)	-0.39
CC(C)(C)OC(=O)/C(C#N)=C/c1ccc(Cl)cc1	1.04
N#C/C(=N\Nc1ccc(OC(F)(F)F)cc1)C(=O)c1ccsc1	1.97
CN(C)c1ccc(/C=N/Nc2ccc([N+](=O)[O-])cn2)cc1	1.68
COc1ccc(N2COC(C)c3nc4ccccc4n3C2)cc1 (configuration not stated)	1.55
N[C@@H](Cc1cc(I)c(Oc2ccc(O)c(I)c2)c(I)c1)C(=O)O	3.25*
COC(=O)C1=NOC2(CC(=O)N(c3ccc(F)cc3)C2=O)C1 (configuration not stated)	-0.16
CSc1nc(C=Nc2ccc(Cl)cc2)c(O)n1Cc1ccccc1Cl	4.71*
CC(C)(C)NC(=S)Nc1ccccc1C(F)(F)F	-0.62
CC(C)(C)c1ccc(-c2ncc(-c3cccc([N+](=O)[O-])c3)s2)cc1	0.03
Cc1ccc(N2C(=O)C(c3ccccc3)C(N3CCOCC3)C2=O)cc1 (configuration not stated)	3.11*
CCCCCOC(=O)C1=C(C)NC2=C(C(=O)CC(C)(C)C2)C1c1cccc(O)c1 (configuration not stated)	0.42
O=C1ON=C(c2ccccc2)C1C=C1CCCC1 (configuration not stated)	4.2*
CN1N=C2c3ccccc3CCC2C1c1ccc(F)cc1 (configuration not stated)	0.59
SMILES	Dicer processing
COC(=O)Cc1cc(OC)c(OC)cc1C(C)=O	0.72
CN(C)c1nc(Oc2ccc(=O)n(C)n2)nc(N2CCOCC2)n1	-1.02
Fc1cccc(Cl)c1CO/N=C/c1ccc(Cl)cc1Cl	1.6
O=C(CSc1nc2ccccc2nc1N1CCOCC1)N1CCCc2ccccc21	3.44*
O=S(=O)(N/N=C/c1ccsc1)c1ccc(Cl)s1	-0.4
Cc1cc2ncc(-c3ccccc3)nc2cc1C	5.81*
NC(=O)Cn1nc2sc3ccccc3n2c(=O)c1=O	-1.26
Nc1ccc2oc(-c3ccccc3F)nc2c1	2.31
O=C(c1cnn2c(C(F)F)cc(-c3ccccc3)nc12)N1CCc2ccccc2C1	-0.17
CCCCCCCSc1nnc2[nH]c(=O)cc(N)n12	2.46
COc1ccc(-n2nc3ccc(N)cc3n2)cc1	-4.14
CCOC(=O)c1cn(-c2ccc(N3CCC(C)CC3)nn2)nc1N	0.15
CC1CC(N2CN=C(SCc3ccc([N+](=O)[O-])cc3)NC2)CC(C)(C)C1 (configuration not stated)	-2.35
CCOC(=O)CSc1nc2ccccc2[nH]1	-0.04
CC1Cc2cc(/C(O)=C3/C(=O)C(=O)N(CCN(C)C)C34C(=O)N(C)c3ccccc34)ccc2O1 (configuration not stated)	4.36*
Cn1c(=O)c(-c2ccccc2)c(O)c2ccccc21	-0.8
Nc1cc(=O)[nH]c2nnc(SCc3cccc(Oc4ccccc4)c3)n12	2.76
COc1ccc(C(=O)Oc2ccc(Cl)c3cccnc23)cc1OC	4.55*
CCOC(=O)c1ccc(N2C(=O)C3ON(c4ccccc4C)C(c4cccs4)C3C2=O)cc1 (configuration not stated)	-0.15
CC1CC(C)CN(c2ncc3c(n2)CC(c2ccc(F)cc2)CC3=O)C1 (configuration not stated)	-1.19
Cc1cccc(C)c1NC(=O)c1cnc(Sc2ccccc2)cc1C(F)(F)F	-1.14
CCOC(=O)NC(=S)Nc1ccc(F)cc1	6.69*
S=C(Nc1cc(-c2cccs2)[nH]n1)Nc1ccccc1Cl	0.94
